Screen size: about 52,000 compounds; about 4,300 (8.3%) were called active. The entries come from a sample that favours actives as a whole. Unmarked numbers belong to inactive results. No stated cut-off is given here; in the data, active means survival mostly below about 52% (no sharp cut-off); inactive means mostly above about 56%.
System: DeltatarO mutant
Assay: S. aureus survival, RN4220 and DeltatarO strains – OD600, teichoic acid synthesis inhibitors, primary screen (AID 463173)
Conditions: S. aureus RN4220 wild type/DeltatarO growth, OD600, 18 h, stronger effect = lower value, screened at 18.75 µg/mL (by protocol)

SMILES	survival
O=C(Nc1cccc(Cl)c1Cl)c1cc(S(=O)(=O)N2CCCCC2)ccc1F	72%
COc1cccc(C(C(=O)NCC2CCCO2)N(CC2CCCO2)C(=O)CC2C(=O)c3ccccc3S2(=O)=O)c1 (stereo not drawn)	90%
COc1ccccc1-c1noc(-c2ccc(NCc3cccnc3)c([N+](=O)[O-])c2)n1	47%
CCOC(=O)c1[nH]c(C)c(CCC(=O)Nc2ccccc2C(=O)OC)c1C	77%
Nc1ncnc2sc3c(c12)CCCC3	57%
CC(=O)Nc1cc(-c2nc3cc(Cl)ccc3o2)ccc1C	51%
Cc1ccc(C(=O)c2cn(Cc3ccccc3)c3ccccc3c2=O)cc1	75%
CCCCOC(=O)CSc1nnc(-c2ccc(C)cc2)o1	12% (active)
CCc1ccc(NC(=O)Cn2ccn(-c3cccc(Cl)c3)c(=O)c2=O)cc1	61%
COc1ccc(N2CC(NC(=O)CCCc3ccccc3)CC2=O)cc1 (stereo not drawn)	32% (active)
CC(=O)c1cc2c(cc1N/C(=N/S(=O)(=O)c1ccc(C)cc1)c1ccc(F)cc1)OCO2	83%
CN(C)c1ccc(-c2nc(-c3ccco3)no2)cc1[N+](=O)[O-]	52%
CCOC(=O)c1ccc(N2C(=O)c3n[nH]c(-c4cccs4)c3C2c2cccc(O)c2)cc1 (stereo not drawn)	-5% (active)
CCOC(=O)c1c(-c2ccccc2)oc2cc(Br)c(OCc3ccccc3)cc12	36% (active)
CCCSc1oc(-c2ccco2)nc1S(=O)(=O)c1ccc(Br)cc1	55%
COc1ccc(CC(=O)Nc2ccc3nc(N4CCCCC4)cc(C)c3c2)cc1	51% (active)
COc1cccc(COC(=O)c2ccc(-c3nnn(Cc4ccccc4)n3)cc2)c1	126%
CCCN(CCC)c1cc(C)nc2nc(-c3ccc(Cl)cc3)nn12	52%
CSc1nsc(NC(=O)Nc2ccccc2C(F)(F)F)n1	13% (active)
Cc1cc(C)cc(NC(=O)N2CCC(NC(=O)C3CCCCC3)CC2)c1	92%
CCCCN(CCCC)C1=C(C(=O)c2ccccc2)N(CC)S(=O)(=O)c2ccccc21	60% (active)
Cc1cc(C)cc(NC(=O)CCc2c(C)nc3c4cccnc4nn3c2C)c1	99%
Cc1ccc(NC(=O)c2ccc3c(O)c(S(=O)(=O)c4ccccc4)c(=O)[nH]c3c2)cc1Cl	78%
Cc1ccc(-c2cn3nc(N4CCCC(C(=O)NCc5ccc(F)cc5)C4)sc3n2)cc1 (stereo not drawn)	86%
COc1ccc(CNC(=O)Nc2ccc3c(c2)N(C)C(=O)c2ccccc2S3)cc1	112%
Cc1ccc(OCCSc2nc3ccc(NC(=O)c4ccco4)cc3s2)cc1	84%
Cc1csc2nc(CCNS(=O)(=O)c3ccccc3)cn12	79%
CCOC(=O)c1ccccc1NC(=O)n1ncc2cc(Cl)ccc21	85%

— PubChem BioAssay AID463173 (ICCB-Longwood Screening Facility, Harvard Medical School, 2010)
